{
  "source": "PubChem BioAssay (NCATS)",
  "note": "Where “and” joins values, the source holds several entries; their conditions need not be identical. Equal values may be shown once. Records with an inconclusive call do not appear. Values without a mark were called inactive. Calls of active or inactive are those of the source. The call rests on the fitted dose curve; in most records, active means well fitted curve in the direction sought with a large enough effect; inconclusive means small, poorly fitted or top-dose-only effect, or another doubt; inactive means no such curve, though single readings can be large; an effect the other way counts as inactive or inconclusive. Potency means the concentration at half of the fitted maximal effect.",
  "data": [
    {"test": "P-glycoprotein substrates identified in KB-3-1 adenocarcinoma cell line, qHTS therapeutic library screen (AID 1346986); further: nearly all actives have a fitted effect of over 60% in size;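 further: potency is for cytotoxicity meaning loss of cell viability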", "conditions": "KB-3-1 parental cells viability, CellTiter-Glo, 72 h; series mostly up to 44.5 µM; activity change, negative = cytotoxicity: at the top concentration", "outline": "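KB-3-1 parental cells and P-gp-overexpressing KB-8-5-11 (colchicine omitted during assay) plated at 500 cells/well, dosed in dose-response, incubated 72 h at 37 degree C. CellTiter-Glo luminescence read; KB-8-5-11 also tested with tariquidar.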", "values": [
      {"compound": "C[C@H](NC(=O)C(=O)Nc1ccccc1C(C)(C)C)C(=O)N[C@@H](CC(=O)O)C(=O)COc1c(F)c(F)cc(F)c1F", "outcome": "inactive"},
      {"compound": "OC[C@H]1O[C@@H](Oc2cc(O)cc(C=Cc3ccc(O)cc3)c2)[C@H](O)[C@@H](O)[C@H]1O", "outcome": "inactive"},
      {"compound": "O=C(O)c1ccccc1C(=O)Nc1ccc(-c2ccccc2)cc1", "outcome": "inactive"},
      {"compound": "NC(=O)c1cnc(-c2ccc(C3(N)CCC3)cc2)c(-c2ccccc2)c1", "Potency": "16.4 µM (active)"}
    ]},
    {"test": "P-glycoprotein substrates identified in KB-8-5-11 adenocarcinoma cell line, qHTS therapeutic library screen (AID 1346987); further: nearly all actives have a fitted effect of over 65% in size; on activity change, negative = cytotoxicity: on the % scale 0 is the no-effect control and ±100 the full control effect", "conditions": "KB-8-5-11 (P-gp overexpressing) viability, CellTiter-Glo, 72 h; series mostly up to 44.5 µM; activity change, negative = cytotoxicity: at the top concentration", "outline": "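P-gp-mediated resistance screen: KB-8-5-11 cells treated 72 h with compounds in dose-response. CellTiter-Glo viability.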", "values": [
      {"compound": "CC(C)C(=O)Oc1ccc(CO)cc1[C@H](CCN(C(C)C)C(C)C)c1ccccc1", "Potency": "inactive"},
      {"compound": "C[C@]12CCC3c4ccc(O)cc4CCC3C1CCC2=O", "note": "(some centres undefined)", "activity change, negative = cytotoxicity": "-10.6%"},
      {"compound": "C[C@H](NC(=O)C(=O)Nc1ccccc1C(C)(C)C)C(=O)N[C@@H](CC(=O)O)C(=O)COc1c(F)c(F)cc(F)c1F", "activity change, negative = cytotoxicity": "1.65%"},
      {"compound": "COC1CCC(N(C(=O)C2CCC(C)CC2)c2cc(C3=CCCCC3)sc2C(=O)O)CC1", "note": "(centres undefined)", "activity change, negative = cytotoxicity": "-1%"},
      {"compound": "O=C(O)c1cc(O)c2c(c1)C(=O)c1cccc(O)c1C2=O", "activity change, negative = cytotoxicity": "9.41% [at 93.4 µM]"},
      {"compound": "CO[C@H]1C(=O)[C@]2(C)[C@@H](OC)C[C@H]3OC[C@@]3(OC(C)=O)[C@H]2[C@H](OC(=O)c2ccccc2)[C@]2(O)C[C@H](OC(=O)[C@H](O)[C@@H](NC(=O)OC(C)(C)C)c3ccccc3)C(C)=C1C2(C)C", "Potency": "0.001 µM (active)"},
      {"compound": "O=c1cc(-c2ccccc2)oc2cc(O)cc(O)c12", "activity change, negative = cytotoxicity": "-8.46%"},
      {"compound": "CC(C)(Cc1ccc2ccccc2c1)NC[C@@H](O)COc1cccc(Cl)c1C#N", "activity change, negative = cytotoxicity": "4.88%"},
      {"compound": "Cc1[nH]c(C=C2C(=O)Nc3ccc(S(=O)(=O)Cc4c(Cl)cccc4Cl)cc32)c(C)c1C(=O)N1CCC[C@H]1CN1CCCC1", "activity change, negative = cytotoxicity": "3.82%"},
      {"compound": "O=C(NCc1ccncc1)C12C[C@H]3C[C@@H](C1)CC(c1ccc(Cl)cc1)(C3)C2", "activity change, negative = cytotoxicity": "-22.6%"},
      {"compound": "NC1=N[C@@]2(c3cc(NC(=O)c4ccc(F)cn4)ccc3F)COC[C@@H]2CS1", "activity change, negative = cytotoxicity": "-0.951%"},
      {"compound": "Oc1ccc(C2CCN(c3ccnc4ccccc34)CC2)cc1O", "activity change, negative = cytotoxicity": "-14.4%"},
      {"compound": "OC[C@H]1O[C@@H](Oc2cc(O)cc(C=Cc3ccc(O)cc3)c2)[C@H](O)[C@@H](O)[C@H]1O", "outcome": "inactive"},
      {"compound": "CCc1ccc(C=C2SC(=S)NC2=O)cc1", "activity change, negative = cytotoxicity": "-25.7%"},
      {"compound": "CCc1ccc(OCc2ccccc2C(=O)Nc2ccc3nc(C)cc(N)c3c2)cc1", "Potency": "7.43 µM (active)"},
      {"compound": "COC(=O)C1=CO[C@@H](O)[C@@H]2C(CO)=CC[C@@H]12", "activity change, negative = cytotoxicity": "-1.26%"},
      {"compound": "CCC(CC)[C@H](NC(C)=O)[C@@H]1[C@H](O)[C@@H](C(=O)O)C[C@@H]1N=C(N)N", "activity change, negative = cytotoxicity": "-9.48%"},
      {"compound": "COc1cc2nc(-c3ccc(N4CCN(C)CC4)cc3)nc(NCCN3CCOCC3)c2cc1OC", "Potency": "7.31 µM (active)"},
      {"compound": "Cc1ccccc1C(C(=O)NC1CCCCC1)N(C(=O)Cn1ccnc1C)c1cccc(F)c1", "note": "(centres undefined)", "Potency": "inactive"},
      {"compound": "NC(=O)NN=Cc1ccc([N+](=O)[O-])o1", "activity change, negative = cytotoxicity": "7.7%"},
      {"compound": "Cn1cc(C=C2C(=O)Nc3cccnc32)c2ccccc21", "activity change, negative = cytotoxicity": "0.786%"},
      {"compound": "O=c1cc(-c2ccc(O)cc2)oc2cc(O)cc(O)c12", "outcome": "inactive"},
      {"compound": "C[C@]12CC[C@@H]3c4ccc(O)cc4C[C@@H](CCCCCCCCCS(=O)CCCC(F)(F)C(F)(F)F)[C@H]3[C@H]1CC[C@H]2O", "note": "(some centres undefined)", "activity change, negative = cytotoxicity": "-8.39%"},
      {"compound": "O=C(O)c1ccccc1C(=O)Nc1ccc(-c2ccccc2)cc1", "Potency": "inactive"},
      {"compound": "O=c1cc(-c2ccccc2)oc2cc(O)c(O)c(O)c12", "activity change, negative = cytotoxicity": "0.789%"},
      {"compound": "COc1ccc2c(Oc3ccc(NC(=O)c4c(C)n(CC(C)(C)O)n(-c5ccccc5)c4=O)nc3)ccnc2c1", "activity change, negative = cytotoxicity": "4.07%"},
      {"compound": "Cc1ccc(C(C)(O)c2nc3ccccc3s2)c(C)c1", "note": "(centres undefined)", "activity change, negative = cytotoxicity": "0.611%"},
      {"compound": "NC(=O)c1cnc(-c2ccc(C3(N)CCC3)cc2)c(-c2ccccc2)c1", "activity change, negative = cytotoxicity": "-11.2%"},
      {"compound": "C[C@]12CC[C@@H]3c4ccc(O)cc4CC[C@H]3[C@H]1C[C@@H](O)[C@H]2O", "activity change, negative = cytotoxicity": "8.28%"},
      {"compound": "CC(C)C[C@H](CC(=O)O)C(=O)N[C@@H](Cc1c[nH]c2ccccc12)C(=O)N[C@@H](C)c1ccccc1", "activity change, negative = cytotoxicity": "5.46%"},
      {"compound": "O=C(O)C(O)Cc1ccc(O)c(O)c1", "note": "(centres undefined)", "activity change, negative = cytotoxicity": "7.85%"},
      {"compound": "CC(C)n1nc(-c2ccc3oc(N)nc3c2)c2c(N)ncnc21", "Potency": "1.3 nM (active) and 32.6 nM (active)"},
      {"compound": "CC(C)=CC[C@@H](O)C1=CC(=O)c2c(O)ccc(O)c2C1=O", "outcome": "inactive"},
      {"compound": "Cc1ccc(C(=O)Nc2cccc(C(F)(F)F)c2)cc1Nc1nc(-c2cccnc2)nc2c1cnn2C", "activity change, negative = cytotoxicity": "-11.4%"},
      {"compound": "COc1ccc2cccc(CCNC(C)=O)c2c1", "activity change, negative = cytotoxicity": "7.65%"}
    ]}
  ]
}
